Eight molecules from PubChem BioAssay can be followed below.

The source made the active and inactive calls.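 The calls were made as follows, unless noted: active = inhibition at or above 50% at 10 µM; inactive = inhibition below 50%.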

As usually defined, the inhibition is the drop in the measured response relative to a control, in per cent.

Assay [1] in a line: inhibitors of TNFa-induced NFkB p65 translocation, primary screen, imaging, HUVEC, MLSMR starter and 10KST1 sets (AID 438;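 active = inhibition above 20% together with a positive visual image hit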;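 also: compound added about 3h40 before a 20 min TNFalpha stimulation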;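 as to inhibition: signal is the nuclear over cytoplasmic p65 intensity ratio per well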). The note with it: HUVEC TNFa-induced p65 nuclear translocation; cell count: measured here: nuclei count (cytotoxicity indicator), at 2.08 µM; inhibition: at 2 µM, stronger effect = higher value, 0% TNFa-plus-vehicle, 100% no-TNFa wells.
Assay [2] in a line: reduction of polyQ htt aggregates in cells – imaging, exon1htt(103Q)mCFP cells, high-content imaging, primary screen (AID 483;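 active = visual image review flags a hit and inhibition of aggregation exceeds 20%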;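 also: compound exposure lasted 3 days before fixation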;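 as to nuclei count: percent of the per-plate median nuclei count of sample wells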). The following applies: exon1htt(103Q)mCFP cell line, aggregate imaging, at 2 µM; inhibition of aggregation: stronger effect = higher value; nuclei count: measured here: cell count, toxicity.
A short description of assay [3]: endothelial E-selectin expression blockers – imaging, HUVEC, immunofluorescence, MLSMR starter and 10KST1 sets, primary screen (AID 487;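 active = visually confirmed hit in the image check and inhibition above 20%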;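 as to inhibition: signal is fraction of cell area covered by stained E-selectin grains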;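 as to nuclei count: 100% = median nuclei count of all wells on the same plate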). The following applies: HUVEC TNFalpha-induced E-selectin immunofluorescence imaging, at 2 µM; inhibition: stronger effect = higher value; nuclei count: measured here: cell number, toxicity.
Assay [4] deals with Voltage-gated potassium channel subunit beta-2 (Rattus norvegicus) (UniProt P62483). Description: inhibitors of rat Kvbeta2 reductase activity – biochemical, NADPH fluorescence, primary screen (AID 622;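 active = fluorescence slope higher than the sample average by over 3 SD, cut at about -0.22 in these data, passing the limit was not always enough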;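 also: slope of raw intensity against log time taken from 70 to 1610 s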). The following applies: recombinant KvBeta, 4-cyanobenzaldehyde reduction, at 10 µM, stronger effect = higher value.
Sequence of Voltage-gated potassium channel subunit beta-2 (Rattus norvegicus) (P62483 whole entry, looked up): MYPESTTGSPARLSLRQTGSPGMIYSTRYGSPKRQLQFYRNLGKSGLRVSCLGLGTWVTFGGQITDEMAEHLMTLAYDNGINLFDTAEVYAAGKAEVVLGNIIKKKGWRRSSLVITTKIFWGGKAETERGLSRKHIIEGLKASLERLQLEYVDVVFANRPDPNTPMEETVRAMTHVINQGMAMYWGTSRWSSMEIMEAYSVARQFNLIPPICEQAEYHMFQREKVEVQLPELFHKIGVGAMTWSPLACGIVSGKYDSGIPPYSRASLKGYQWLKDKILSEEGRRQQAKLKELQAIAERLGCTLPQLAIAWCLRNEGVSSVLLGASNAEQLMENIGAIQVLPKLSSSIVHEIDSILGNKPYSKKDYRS
Assay [5] shares this target. Briefly: enhancers of rat Kvbeta2 NADPH turnover – biochemical, NADPH fluorescence, primary screen (AID 623;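 active = NADPH fluorescence slope more negative than the mean of all samples by about 3 SD, 99.7% confidence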;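 also: fluorescence intensity change per second fitted from 20 to 320 s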). The following applies: Recombinant KvBeta, NADPH fluorescence decrease slope, 10 min; at 10 µM; stronger effect = lower value.
For assay [6], the target named is Alpha-2C adrenergic receptor (Homo sapiens) (UniProt P18825). Description: compounds altering alpha2C-coupled GIRK flux – cell-based, HEK293 alpha2C/GIRK1/2, thallium flux, primary screen (AID 624;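 active = fluorescence slope after compound addition differing from the mean of all screened samples at 99.7% confidence, in either direction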;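 also: slope of fluorescence ratio to pre-addition baseline per second over 15 to 24 s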). The note with it: thallium flux BTC fluorescence, at 10 µM, actives lie on both sides.
Sequence of Alpha-2C adrenergic receptor (Homo sapiens) (P18825 whole entry, looked up): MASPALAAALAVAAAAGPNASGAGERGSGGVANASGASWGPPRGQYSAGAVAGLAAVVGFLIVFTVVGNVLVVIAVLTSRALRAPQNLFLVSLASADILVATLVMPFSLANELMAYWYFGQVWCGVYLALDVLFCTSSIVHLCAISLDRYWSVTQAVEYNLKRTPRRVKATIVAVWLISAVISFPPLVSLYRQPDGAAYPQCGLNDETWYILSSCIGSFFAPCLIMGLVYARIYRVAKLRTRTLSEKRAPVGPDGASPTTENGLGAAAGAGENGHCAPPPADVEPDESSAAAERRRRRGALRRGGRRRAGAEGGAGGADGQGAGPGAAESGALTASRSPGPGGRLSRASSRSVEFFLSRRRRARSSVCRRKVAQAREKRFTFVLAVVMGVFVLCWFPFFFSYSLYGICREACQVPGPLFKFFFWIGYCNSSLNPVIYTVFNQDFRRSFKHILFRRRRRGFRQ
Assay [7] is described as follows: blockers of RIG-like receptor reporter activation – cell-based, Sendai virus stimulus, luciferase, 10K MLSCN set, TLR/RLR signaling modifier project, primary screen (AID 602276).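 Also: firefly luciferase from ISG56 promoter only with Renilla not read in this screen; 0% = Sendai virus plus DMSO and 100% = medium plus DMSO without virus.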 The note with it: HEK293 RL24 IRF3 luciferase reporter, at 10 µM, stronger effect = higher value. On the technique in general: A reporter such as luciferase makes a cellular process visible.
Assay [8] can be described thus: TLR3 IRF3 reporter activation blockers – cell-based, poly I:C stimulus, luciferase, 10K MLSCN set, primary screen (AID 602277;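 active = inhibition of the reporter signal at or above 50%; inactive = inhibition below 50%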). The note with it: HEK293-TLR3 RL24 IRF3 luciferase reporter, at 10 µM, stronger effect = higher value.

For `Cc1ccc(CCNC(=O)C2CCCN2S(=O)(=O)c2ccc3c(c2)CCC(=O)N3)cc1` (stereo not drawn), the cell count in assay [1] stood at 702. The inhibition in assay [1] was -4.8% (inactive); in assay [3] it was -35% (inactive); in assay [7], -15.7% (inactive); in assay [8], 0.529% (inactive). Moreover, the inhibition of aggregation in assay [2] is -29.3% (inactive). The nuclei count in assay [2] was determined as 102%; in assay [3] it was 121%. For the same molecule, the fluorescence slope in assay [4] was -0.547 (inactive). Besides, in assay [5], the NADPH fluorescence slope is -1e-05 (inactive). Moreover, the slope in assay [6] was 0.0066 (inactive).

Regarding `COc1c(Br)cc2c(C)c(C(=O)O)oc2c1Br`, the cell count in assay [1] turned out to be 472. In addition, the inhibition in assay [1] is 3.5% (inactive); in assay [3] it was -26.9% (inactive); in assay [7], 9.89% (inactive); in assay [8], 18.8% (inactive). The inhibition of aggregation in assay [2] is -9.2% (inactive). The nuclei count in assay [2] came out at 95.6%; in assay [3], 112%. The fluorescence slope in assay [4] was -0.443 (inactive). Besides, the NADPH fluorescence slope in assay [5] is -0.000118 (inactive). Further, the slope in assay [6] is 0.00602 (inactive).

As to `COc1ccccc1-c1nnc(SCC(=O)NC2CCCCC2)o1`, the cell count in assay [1] came out at 490. Also, the inhibition was -7.8% (inactive) in assay [1], -86% (inactive) in assay [3], -1.61% (inactive) in assay [7] and 30.3% (inactive) in assay [8]. The inhibition of aggregation in assay [2] was -6.8% (inactive). The nuclei count in assay [2] amounted to 76%; in assay [3] it was 104%. For the same molecule, the fluorescence slope in assay [4] was -0.56 (inactive). Moreover, in assay [5], the NADPH fluorescence slope is 5e-05 (inactive). For the same molecule, in assay [6], the slope was 0.00636 (inactive).

As to `COc1ccc(NC(=O)CN2CCN(S(=O)(=O)c3ccc(Cl)cc3)CC2)cc1`, the cell count in assay [1] is 333. Besides, the inhibition was 1.1% (inactive) in assay [1], 5% (inactive) in assay [3], 11.8% (inactive) in assay [7] and 17.3% (inactive) in assay [8]. For the same molecule, in assay [2], the inhibition of aggregation was 17.3% (inactive). Further, the nuclei count in assay [2] is 123%; in assay [3], 116%. Further, the fluorescence slope in assay [4] is -0.411 (inactive). Moreover, the NADPH fluorescence slope in assay [5] was -2.8e-05 (inactive). Also, the slope in assay [6] was 0.00382 (inactive).

In the case of `CCCn1c(SCC(=O)Nc2ccccc2C(=O)OC)nc2c1c(=O)n(C)c(=O)n2C`, the cell count in assay [1] was found to be 576. Moreover, the inhibition was -10.9% (inactive) in assay [1], -152% (inactive) in assay [3], 15.9% (inactive) in assay [7] and 13% (inactive) in assay [8]. In assay [2], the inhibition of aggregation is 20.6% (inactive). The figures for the nuclei count in assay [2] and in assay [3] were 95.3% and 84.8%, respectively. Further, the fluorescence slope in assay [4] was -0.395 (inactive). Also, the NADPH fluorescence slope in assay [5] was -7.6e-05 (inactive). The slope in assay [6] was 0.00511 (inactive).

Regarding `Nc1cc(CN2C(=O)c3ccccc3C2=O)cc(Cl)c1O`, the cell count in assay [1] was found to be 451. For the same molecule, the inhibition is -1.8% (inactive) in assay [1], -74.6% (inactive) in assay [3], 12.8% (inactive) in assay [7] and 36.4% (inactive) in assay [8]. In addition, the inhibition of aggregation in assay [2] is 14.9% (inactive). Moreover, the nuclei count in assay [2] was found to be 100%; in assay [3] it was 159%. In addition, in assay [4], the fluorescence slope is -0.401 (inactive). Moreover, the NADPH fluorescence slope in assay [5] was -5.2e-05 (inactive). In assay [6], the slope is 0.00582 (inactive).

Take `CCN(CCCNC(=O)CC1Oc2ccc(C)cc2NC1=O)Cc1ccccc1` (stereo not drawn): in assay [1], the cell count came to 548. Besides, the inhibition in assay [1] is 5.1% (inactive); in assay [3], -42.9% (inactive); in assay [7], -5.16% (inactive); in assay [8], 30.7% (inactive). In assay [2], the inhibition of aggregation was 30.8% (inactive). Also, the nuclei count in assay [2] worked out at 102%; in assay [3] it was 128%. Besides, the fluorescence slope in assay [4] is -0.495 (inactive). Further, in assay [5], the NADPH fluorescence slope was -4.4e-05 (inactive). Also, the slope in assay [6] was 0.00631 (inactive).

Consider `COc1ccc(CCNC(=O)C2CC(=O)N(c3ccccc3)C2)cc1OC` (stereo not drawn), for which the cell count in assay [1] turned out to be 336. The inhibition in assay [1] is -2.5% (inactive); in assay [3], 22.4% (inactive); in assay [7] it was 16.9% (inactive); in assay [8], 25.7% (inactive). The inhibition of aggregation in assay [2] was -5.4% (inactive). In addition, the nuclei count worked out at 102% in assay [2] and 109% in assay [3]. Moreover, the fluorescence slope in assay [4] is -0.452 (inactive). Besides, the NADPH fluorescence slope in assay [5] is 8.4e-07 (inactive). Moreover, the slope in assay [6] is 0.00653 (inactive).
